Results published in ChEMBL document CHEMBL4513216, “Probing the Open Global Health Chemical Diversity Library for Multistage-Active Starting Points for Next-Generation Antimalarials” (ACS Infect Dis, 2020).
About 8,600 (12%) of roughly 69,000 compounds showed an effect of 50% or more. The sample as a whole holds a higher share of strong results than the screen did.

tested on: Plasmodium berghei; experiment: Screen against P. berghei liver stage (PbLuc), transformed with Luciferase, at 10uM; type: functional, HepG2; conditions: tested at 10 uM

Structure (SMILES)	INHIBITION [%]
C=Cn1ncc(CN2C[C@@H]3CCCN3C[C@H]2CCSC)c1C	30.1
CN(CCNS(C)(=O)=O)C(=O)c1ccc(Cl)c(Cl)c1	66.5
CCOCCCNC(=O)C1(C)CCC(=O)N1c1cc(OC)ccc1OC (stereo unspecified)	28.3
CCc1nc(CN2CCN(C(=O)Cc3c(C)noc3C)CC2)cs1	50.4
O=C(NCC1CC1)[C@H]1C[C@@H]2CCN(Cc3ccc4c(c3)OCO4)C[C@@H]2O1	30.4
CC(CNC(=O)CCc1ccco1)N1CCc2sccc2C1 (stereo unspecified)	42.5
CNC(=O)c1cc2c(nc1N(C)C)CCN(c1ncccn1)CC2	63.8
CC(C)COc1cncc(N2CCCN(c3ncccn3)CC2)n1	50.4
CCn1nc(C)cc1C(=O)N1C[C@@H]2C[C@@H](c3nc(C)cs3)O[C@@H]2C1	15.6
CCc1nccn1-c1cccc(C2CCCN(C3CCCCC3)C2)n1 (stereo unspecified)	24.8
CNc1nccnc1C1CN(Cc2ccc3[nH]ccc3c2)CCO1 (stereo unspecified)	21.1
Cc1noc(C)c1CN1CC2(CCCCN2c2cncnc2)CC1=O (stereo unspecified)	65.9
Cc1cc(N2CCCN(c3ccnc(C)c3)CC2)ccn1	11.9
COc1c(C)cnc(CSc2nnc(N3CCCC3)s2)c1C	32.9
Cc1noc([C@H]2C[C@H]3OCC[C@H]3N(Cc3cccs3)C2)n1	43.9
Cc1cnn(C2CN(Cc3nc(-c4cccnc4)no3)C2)c1	18.2
CN(CCNC(=O)c1cnc(-c2ccccc2)nc1)S(C)(=O)=O	57.1
Cc1ccc(-c2nc(CN3CCn4c(nnc4C4CC4)C3)no2)cc1	24.7
CCc1n[nH]c(C2CN(CCc3ccncc3)CCO2)n1 (stereo unspecified)	23.6

Structure (SMILES)	INHIBITION [%]
COc1c(CNC2CCc3ccccc32)c(C(C)C)nn1C (stereo unspecified)	11.2
Cn1ncc(NC(=O)c2noc3c2CCCC3)c1C(N)=O	2.6
Cc1csc(CNC(=O)Nc2ccc3c(c2)OCO3)n1	-51.9
O=C(c1ccoc1)N1CCC2(CCCN(c3ncc(F)cn3)C2)C1 (stereo unspecified)	53
Cc1nn(C)c2cnn(Cc3ccc(C(=O)N4CCN(C)CC4)o3)c12	65.6
Cc1c(C(=O)N2CCN(C)[C@@H]3CS(=O)(=O)C[C@@H]32)[nH]c2ccc(F)cc12	43
CCn1ncc(CN2C[C@@H]3CCCN3C[C@@H]2CCSC)c1C	46
CCOc1ccc(Br)cc1-c1cc(N)[nH]n1	-21.3
c1cncc(-c2noc(CN3CCn4c(nnc4C4CC4)C3)n2)c1	15.66
CC(C)N(CCO)C(=O)c1cc(COc2ccc3c(c2)CCCC3)on1	-15.6
CCc1nnc2n1CCN(C=C1NN=C(c3occc3C)O1)C2	11.2
CCc1c(C(=O)NC2CCS(=O)(=O)C2)cnn1-c1ccc(C)cc1 (stereo unspecified)	-17
O=C(Cn1cccc(S(=O)(=O)N2CCCC2)c1=O)c1ccccc1Cl	16.6
CNCCNc1ccc(-c2nc(-c3cccc(OC)c3OC)no2)cn1	25.8
COc1ccc(CC(=O)N2CC[C@@H]3NC(=O)CC[C@@H]32)cc1	-6.46
Cc1noc(C(C)C)c1C(=O)NCc1ccc2c(c1)OCCO2	-28.4
CCn1ncc(CN2CCC(c3ncc(Cl)cc3S(C)(=O)=O)CC2)c1C	20.57
CCCS(=O)(=O)N1CCOC2(CCCN(c3ccccn3)C2)C1 (stereo unspecified)	11.4
NC(=O)CN1CCC(C(=O)NCc2nc(-c3ccc(F)cc3)cs2)CC1	55.2

Structure (SMILES)	INHIBITION [%]
N#Cc1cccc(CN2CC3(CCCCN3c3cccnc3)CC2=O)c1 (stereo unspecified)	57.1
Cn1ccnc1CN1CCCN(C(=O)COC2CCCC2)CC1	-11.4
Cc1nnn2c1COC(CNCc1nccs1)C2 (stereo unspecified)	-3.24
O=C(Cn1cccn1)NCC1CCN(Cc2cc3ccccc3[nH]2)C1 (stereo unspecified)	9.79
CC1COCCN1Cc1nc(Cc2ccccc2)no1 (stereo unspecified)	54.4
Cc1ccn2ncc(C(=O)N3CCCC(n4ccnc4C)C3)c2n1 (stereo unspecified)	-31.5
CCn1c(C(=O)N2CCCN(CC(N)=O)CC2)cc2ccccc21	-27.8
CCCc1nn(Cc2csc(CC)n2)c(=O)o1	61
CNC(=O)[C@H]1C[C@H]2CN(C(=O)Nc3ccc(F)cc3)C[C@@H]1O2	13.4
NC(=O)C(NC(=O)CCc1ccc(Cl)s1)c1ccccc1 (stereo unspecified)	-19.7
c1ccc(-c2nnn3c2COC(CNCC2CC2)C3)cc1 (stereo unspecified)	42.7
O=C(Cc1n[nH]c2ccccc12)N1CCCCC1Cn1cccn1 (stereo unspecified)	-31.5
CCn1nc(C)c(CNC(=O)c2cn(CCC3CCCCN3)nn2)c1C (stereo unspecified)	-25
CC(=O)Cn1nc(-c2ccccc2F)ccc1=O	64.2
O=C(NCc1cccnc1)NCC(O)c1ccccc1C(F)(F)F (stereo unspecified)	16.8
CN(Cc1ccc2c(c1)OCO2)C(=O)NCCc1cnn(C)c1	28.15
CC(C)n1c(=O)c2ccccc2n(CCN(C)C)c1=O	-0.29
CCN(C(=O)C(C)C)C(c1cccnc1)c1ccc2c(c1)CCO2 (stereo unspecified)	3.87
